Measured values from PubChem BioAssay (NCATS).
Values joined by “and” are separate entries in the source; they are usually repeats but may differ in a detail not shown here. Identical values can stand only once. Records with an inconclusive call do not appear. Entries that show only a call come without a potency. Active and inactive are the calls of the source. Unless noted, the call rests on the fitted dose curve.

Tests used:
[1] = target: Peroxisome proliferator-activated receptor gamma (Homo sapiens) (UniProt P37231); experiment: qHTS assay for small molecule agonists of peroxisome proliferator-activated receptor gamma signaling (AID 588536; active means well fitted curve in the direction sought with a large enough effect in the signal ratio, with a control signal flat, not every such curve was filed as active; the % refers to the signal ratio)
Sequence of Peroxisome proliferator-activated receptor gamma (Homo sapiens) (P37231 whole entry, looked up): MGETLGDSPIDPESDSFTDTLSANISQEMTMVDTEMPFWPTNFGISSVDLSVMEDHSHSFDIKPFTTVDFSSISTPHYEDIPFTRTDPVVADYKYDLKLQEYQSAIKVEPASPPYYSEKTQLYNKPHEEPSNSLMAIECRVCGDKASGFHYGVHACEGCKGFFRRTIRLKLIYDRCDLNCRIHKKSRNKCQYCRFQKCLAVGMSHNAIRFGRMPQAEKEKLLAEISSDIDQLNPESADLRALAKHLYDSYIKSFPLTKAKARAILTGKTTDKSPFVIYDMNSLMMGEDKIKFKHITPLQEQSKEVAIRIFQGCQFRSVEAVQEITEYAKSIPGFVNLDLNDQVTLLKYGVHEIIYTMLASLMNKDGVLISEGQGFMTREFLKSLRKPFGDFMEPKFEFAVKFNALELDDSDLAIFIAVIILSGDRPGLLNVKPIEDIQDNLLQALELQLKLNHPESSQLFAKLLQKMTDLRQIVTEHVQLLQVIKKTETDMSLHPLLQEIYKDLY
Summary of the method: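 PPAR-gamma-UAS-bla HEK293 cells in medium with 1% charcoal/dextran-treated FBS were exposed to compounds for 16 h at 37 C. Beta-lactamase activity was read with CCF4 substrate (405 nm excitation, 460/530 nm emission).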

[2] = target: Peroxisome proliferator-activated receptor gamma (Homo sapiens) (UniProt P37231); experiment: qHTS assay for small molecule antagonists of peroxisome proliferator-activated receptor gamma signaling (AID 588537; active means well fitted inhibition curve with a large enough effect in the signal ratio, with a control signal flat, not every such curve was filed as active; the % refers to the signal ratio;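 further: reporter cells co-stimulated with 50 nM rosiglitazone agonist during compound treatment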)
Summary of the method: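 PPARγ-UAS-bla HEK293 cells (3000/well) in 1% charcoal/dextran-stripped FBS are treated with compound, then stimulated with 50 nM rosiglitazone for 16 h at 37 °C. Read-out is CCF4 β-lactamase fluorescence after 2 h at RT. IC50 comes from Hill fits normalised to rosiglitazone and DMSO.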

[3] = qHTS assay for small molecule agonists of retinoid X receptor alpha signaling (AID 588544); conditions: HEK293T RXRa-UAS-bla, beta-lactamase reporter, 18 h; 530 nm emission
[4] = target: Retinoic acid receptor RXR-alpha (Homo sapiens) (UniProt P19793); experiment: as above
Sequence of Retinoic acid receptor RXR-alpha (Homo sapiens) (P19793 whole entry, looked up): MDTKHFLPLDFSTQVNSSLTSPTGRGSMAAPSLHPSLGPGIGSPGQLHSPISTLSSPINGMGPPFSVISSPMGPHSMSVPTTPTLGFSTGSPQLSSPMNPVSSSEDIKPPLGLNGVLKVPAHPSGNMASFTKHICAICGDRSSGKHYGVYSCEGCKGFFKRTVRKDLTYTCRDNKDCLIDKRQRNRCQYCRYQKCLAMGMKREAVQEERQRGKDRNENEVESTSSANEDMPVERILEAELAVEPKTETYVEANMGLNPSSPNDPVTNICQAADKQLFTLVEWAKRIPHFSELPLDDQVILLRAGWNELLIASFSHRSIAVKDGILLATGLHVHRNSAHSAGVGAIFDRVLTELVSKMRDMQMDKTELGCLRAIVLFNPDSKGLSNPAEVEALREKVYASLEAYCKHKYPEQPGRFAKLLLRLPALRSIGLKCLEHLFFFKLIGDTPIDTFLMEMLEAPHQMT

[5] = target: Thyroid hormone receptor beta (Homo sapiens) (UniProt P10828); experiment: qHTS assay for small molecule agonists of thyroid hormone receptor beta signaling (AID 588545)
Sequence of Thyroid hormone receptor beta (Homo sapiens) (P10828 whole entry, looked up): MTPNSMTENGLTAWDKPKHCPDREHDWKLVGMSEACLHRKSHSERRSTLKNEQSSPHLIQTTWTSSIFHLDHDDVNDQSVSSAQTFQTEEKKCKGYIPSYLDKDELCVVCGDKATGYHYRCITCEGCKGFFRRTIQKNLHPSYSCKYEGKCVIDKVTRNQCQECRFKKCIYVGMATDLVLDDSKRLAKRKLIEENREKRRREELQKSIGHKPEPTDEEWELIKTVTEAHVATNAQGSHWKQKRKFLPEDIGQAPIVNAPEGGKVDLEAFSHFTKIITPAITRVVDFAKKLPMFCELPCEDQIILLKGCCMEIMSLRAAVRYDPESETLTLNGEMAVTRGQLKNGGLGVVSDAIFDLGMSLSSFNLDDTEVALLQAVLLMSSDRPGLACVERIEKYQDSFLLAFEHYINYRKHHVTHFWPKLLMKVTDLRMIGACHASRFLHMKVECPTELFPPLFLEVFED
Summary of the method: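 Efficacy and EC50 values derive from Hill fits of qHTS titration data, normalized to 10 nM T3 and DMSO-only wells. HEK 293 reporter cells were stimulated for 18 hrs at 37 C, with beta-lactamase activity measured by CCF4 fluorescence.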

[6] = qHTS assay for small molecule antagonists of retinoid X receptor alpha signaling (AID 588546; active means well fitted inhibition curve with a large enough effect in the signal ratio, with a control signal flat, not every such curve was filed as active; the % refers to the signal ratio; further: potency means the concentration at half of the fitted maximal effect;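 on max response: cells stimulated with 9-cis-retinoic acid as agonist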); conditions: HEK293T RXRa-UAS-bla, beta-lactamase ratio, antagonist mode; measured here: W530 green channel, cytotoxicity proxy
Summary of the method: (§1)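 Beta-lactamase reporter inhibition, read as CCF4 fluorescence ratio (ex 405, em 460/530 nm) after 2 h at RT. HEK293T UAS-bla cells, 2500/well, were stimulated with 9-cis-RA at 500 or 100 nM final alongside test compound for 18 h at 37 C.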

[7] = target: Retinoic acid receptor RXR-alpha (Homo sapiens) (UniProt P19793); experiment: as above; conditions: HEK293T RXRa-UAS-bla, beta-lactamase ratio, antagonist mode
Summary of the method: as §1

[8] = target: Thyroid hormone receptor beta (Homo sapiens) (UniProt P10828); experiment: qHTS assay for small molecule antagonists of thyroid hormone receptor beta signaling (AID 588547; active means well fitted inhibition curve with a large enough effect in the signal ratio, with a control signal flat, not every such curve was filed as active; the % refers to the signal ratio;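 further: cells stimulated with 0.4 nM T3 agonist during compound exposure; series mostly up to about 77 µM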); conditions: TR-UAS-bla HEK293, beta-lactamase ratio, antagonist mode, 18 h
Summary of the method: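 TR-UAS-bla GripTite HEK293 cells in 2% charcoal/dextran FBS medium; compounds 0.59 nM to 92 uM with T3 at 0.4nM final, 18 h at 37 C. Beta-lactamase read by CCF4 fluorescence (460/530 nm); Hill fits gave IC50 and efficacy.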

[9] = target: Vitamin D3 receptor (Homo sapiens) (UniProt P11473); experiment: qHTS assay for small molecule antagonists of vitamin D receptor signaling (AID 588541);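 further: receptor activated by calcitriol during compound treatment; series mostly up to about 77 µM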
Sequence of Vitamin D3 receptor (Homo sapiens) (P11473 whole entry, looked up): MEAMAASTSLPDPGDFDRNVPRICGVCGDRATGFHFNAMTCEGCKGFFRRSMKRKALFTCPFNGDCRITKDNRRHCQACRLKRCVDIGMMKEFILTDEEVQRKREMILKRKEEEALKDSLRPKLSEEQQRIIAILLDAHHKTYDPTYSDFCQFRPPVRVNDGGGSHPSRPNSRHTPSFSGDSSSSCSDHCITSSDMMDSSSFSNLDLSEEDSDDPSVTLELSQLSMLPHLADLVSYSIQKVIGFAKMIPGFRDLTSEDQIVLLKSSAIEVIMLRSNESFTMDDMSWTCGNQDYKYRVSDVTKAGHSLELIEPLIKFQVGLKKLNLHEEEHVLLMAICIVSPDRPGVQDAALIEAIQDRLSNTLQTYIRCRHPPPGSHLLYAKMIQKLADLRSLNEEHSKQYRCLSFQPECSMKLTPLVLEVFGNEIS
Summary of the method: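 VDR-UAS-bla HEK293T cells in 2% charcoal-stripped FBS were stimulated with 1-alpha,25-dihydroxyvitamin D3 (3 nM final) plus compound for 16 h at 37 C. The beta-lactamase CCF4 readout was normalized to 50 nM agonist and DMSO, and Hill fits gave IC50.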

[10] = target: Vitamin D3 receptor (Homo sapiens) (UniProt P11473); experiment: qHTS assay for small molecule agonists of vitamin D receptor signaling (AID 588543)
Summary of the method: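 Reporter cells (HEK293T, VDR-UAS-bla) were seeded in medium with 2% charcoal-stripped serum and incubated 5 h, then compounds in concentration series were added for 16 h at 37 °C. Stimulation was scaled between DMSO basal and 50 nM 1α,25-dihydroxyvitamin D3.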

IC(I)I
outcome [1]: inactive | outcome [2]: inactive | max response [3]: 19.8% | outcome [4]: inactive | outcome [5]: inactive | max response [6]: -9.02% and 2.26% | max response [7]: 21.1% (inactive) and -13.8% (inactive) | activity change % (negative = inhibition) [8]: 1.7% (inactive) and 9.81% (inactive)

CC1=C2[C@@H]([C@H](C)CC[C@H]2/C=C(\C)C(=O)O)[C@H](O)C1
outcome [1]: inactive | max response [3]: 29.1% | outcome [4]: inactive | outcome [5]: inactive | max response [6]: 6.79% | max response [7]: -2.22% (inactive)

CC1=CCC(C(C)(C)O)CC1 (stereo unspecified)
outcome [1]: inactive | outcome [2]: inactive | outcome [9]: inactive | outcome [10]: inactive | max response [3]: -10.8% | outcome [4]: inactive | outcome [5]: inactive | max response [6]: 1.88% | max response [7]: -18.6% (inactive) | activity change % (negative = inhibition) [8]: -18.4% (inactive)

O=C(O)CN(CCN(CC(=O)O)CC(=O)O)CC(=O)O
outcome [1]: inactive | outcome [2]: inactive | max response [3]: -4.26% and -8.64% | outcome [4]: inactive | max response [6]: -5.66% and -2.36% | max response [7]: -4.8% (inactive) and -20.2% (inactive)

CCCCC(CC)COC(=O)CC(C(=O)OCC(CC)CCCC)S(=O)(=O)O (stereo unspecified)
outcome [10]: inactive | outcome [5]: inactive | activity change % (negative = inhibition) [8]: -5.51% (inactive)

Cc1ccccc1
outcome [1]: inactive | outcome [2]: inactive | outcome [9]: inactive | outcome [10]: inactive | max response [3]: -1.14% and 7.93% | outcome [4]: inactive | outcome [5]: inactive | max response [6]: -4.05% and 9.42% | max response [7]: -5.8% (inactive) and 14.2% (inactive)

CC(C)(C)NC(=O)[C@@H]1C[C@@H]2CCCC[C@@H]2CN1C[C@@H](O)[C@H](Cc1ccccc1)NC(=O)[C@H](CC(N)=O)NC(=O)c1ccc2ccccc2n1
outcome [9]: inactive | outcome [5]: inactive | max response [6]: 9.91% | Potency [7]: 22.4 µM (active)

CC1(C)C(C=C(Cl)Cl)C1C(=O)OCc1cccc(Oc2ccccc2)c1 (stereo unspecified)
outcome [9]: inactive | max response [6]: -5.2% [middle of 4 runs] | max response [7]: -8.16% (inactive) [middle of 4 runs] | activity change % (negative = inhibition) [8]: 3.43% (inactive) [middle of 4 runs]

CCCCC/C=C\C/C=C\CCCCCCCC(=O)O
outcome [2]: inactive | outcome [9]: inactive | outcome [10]: inactive | max response [3]: -2.55% | outcome [4]: inactive | outcome [5]: inactive | max response [6]: 2.1% | max response [7]: 12.5% (inactive) | activity change % (negative = inhibition) [8]: 8.73% (inactive) and 0.41% (inactive)

O=CCCCC=O
outcome [9]: inactive | outcome [10]: inactive | max response [3]: 18.3% | outcome [4]: inactive | outcome [5]: inactive | max response [6]: -9.66% | max response [7]: 27.6% (inactive) | activity change % (negative = inhibition) [8]: 0.64% (inactive)

O=S(=O)(O)O
outcome [1]: inactive | outcome [2]: inactive | max response [3]: -13.7% and 0.0864% | outcome [4]: inactive | outcome [5]: inactive | max response [6]: -14.3% and 12.6% | max response [7]: -0.45% (inactive) and -13.7% (inactive) | activity change % (negative = inhibition) [8]: 16% (inactive) and -10.1% (inactive)

CC(C)=O
outcome [1]: inactive | outcome [2]: inactive | outcome [9]: inactive | outcome [10]: inactive | max response [3]: 9.06% | outcome [4]: inactive | outcome [5]: inactive | max response [6]: 9.42% | max response [7]: 3.03% (inactive) | activity change % (negative = inhibition) [8]: -5.42% (inactive)

C[C@H]1C[C@H]2[C@@H]3CCC4=CC(=O)C=C[C@]4(C)[C@@]3(F)[C@@H](O)C[C@]2(C)[C@@]1(O)C(=O)CO
outcome [9]: inactive | outcome [5]: inactive | max response [6]: 8.66% | max response [7]: -12.7% (inactive)

CC(O)CO (stereo unspecified)
outcome [1]: inactive | outcome [2]: inactive | outcome [9]: inactive | outcome [10]: inactive | max response [3]: -9.84% and -15.2% | outcome [4]: inactive | outcome [5]: inactive | max response [6]: -2.37% and -5.47% | max response [7]: 9.68% (inactive) and 0.556% (inactive) | activity change % (negative = inhibition) [8]: 11.6% (inactive) and -10.9% (inactive)

O=C(O)CCC(=O)C(=O)O
outcome [1]: inactive | outcome [2]: inactive | outcome [9]: inactive | outcome [10]: inactive | max response [3]: -2.92% | outcome [4]: inactive | outcome [5]: inactive | max response [6]: -14.3% | max response [7]: 8.74% (inactive) | activity change % (negative = inhibition) [8]: 1.53% (inactive)

CCCCCCCC/C=C\CCCCCCCC(=O)O
outcome [1]: inactive | max response [3]: -22.4% and -10.3% | outcome [4]: inactive | outcome [5]: inactive | max response [6]: -6.26% and -12.6% | max response [7]: 31.8% (inactive) and 3.81% (inactive) | activity change % (negative = inhibition) [8]: -12.5% (inactive)

CCOc1ccc2c(c1)C(C)=CC(C)(C)N2
outcome [5]: inactive | activity change % (negative = inhibition) [8]: 8.54% (inactive)

Nc1ccn([C@H]2CS[C@@H](CO)O2)c(=O)n1
outcome [1]: inactive | outcome [9]: inactive | outcome [10]: inactive | max response [3]: 1% | outcome [4]: inactive | outcome [5]: inactive | max response [6]: -4.12% | max response [7]: 12.8% (inactive) | activity change % (negative = inhibition) [8]: 10.8% (inactive)

CCCCCCCC(=O)O
outcome [1]: inactive | outcome [9]: inactive | outcome [10]: inactive | max response [3]: 23.4% and -6.86% | outcome [4]: inactive | outcome [5]: inactive | max response [6]: -6.98% and -8.84% | max response [7]: 18.1% (inactive) and 2.05% (inactive) | activity change % (negative = inhibition) [8]: 8.96% (inactive) and 0.409% (inactive)

CC1=C(/C=C/C(C)=C/C=C/C(C)=C/CO)C(C)(C)CCC1
outcome [1]: inactive | outcome [9]: inactive | outcome [10]: inactive | outcome [5]: inactive | max response [6]: 23.5% and 17% | max response [7]: -17.7% (inactive) and -18.6% (inactive) | activity change % (negative = inhibition) [8]: 7.96% (inactive) and 4.62% (inactive)

CCOC(C)=O
outcome [1]: inactive | outcome [2]: inactive | outcome [9]: inactive | outcome [10]: inactive | max response [3]: -19.8% | outcome [4]: inactive | outcome [5]: inactive | activity change % (negative = inhibition) [8]: -2.37% (inactive)
